The structures appear in SMILES notation. Compounds without any hit were thinned out: in the full panel of roughly 83,000, 20% have a hit.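 Values shown are percent growth following 48 h exposure of cells in 96-well plates to a single concentration of compound; below 10 was considered active.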 Active and inactive are the calls of the source.

In the experiment the test system is SN12C renal. Description: NCI-60 one-dose screen, 48 h (100 = growth as untreated, 0 = no growth, -100 = all killed). The note with it: 10 µM unless noted.
On to `CN(C)c1ccc2nc3ccc(=[N+](C)C)c([N+](=O)[O-])c-3sc2c1`, for which the growth was 39.6% (inactive).

For the molecule `COc1cc(C(=O)/C=C/c2c(Cl)nc3sccn23)cc(OC)c1OC`, the growth was 66.3% (inactive).

For the molecule `CNc1ccc(Nc2cccc(C)c2)c2c1C(=O)c1ccccc1C2=O`, the growth was 80.4% (inactive).

With `Cc1cc(O)c(C2=NN(c3ccc(S(N)(=O)=O)cc3)C(c3ccccc3O)C2)cc1Cl` (stereo not drawn), the growth is 15.1% (inactive).

For `CCN1C(=O)N(CC)C2Nn3c(s/c(=C4\C(=O)N(CCC(C)C)c5ccccc54)c3=O)=NC21` (stereo not drawn), the growth is 89.3% (inactive).

Take `C=C(C)[C@@H]1CC[C@]2(N=C=O)CC[C@]3(C)[C@H](CC[C@@H]4[C@@]5(C)Cc6c([nH]c7ccccc67)C(C)(C)[C@@H]5CC[C@]43C)[C@@H]12`: the growth is 72.4% (inactive).

Take `O=C1CSC(c2c(Cl)cccc2Cl)N1c1nc(Cl)cc(=O)[nH]1` (stereo not drawn): the growth was 108% (inactive).

Turning to `COc1ccc(OC)c(/C=C/C(=O)N/N=C/c2ccccc2)c1`, the growth was 52.1% (inactive).

In the case of `Oc1ccc(-c2nc3ccc4[nH]ncc4c3c3c2CCCC3)c2cccnc12`, the growth is 4.02% (active).

Regarding `Cc1cc(O)c(C2=NN(c3ccc(S(N)(=O)=O)cc3)C(/C=C/c3ccccc3)C2)cc1Cl` (stereo not drawn), the growth is 66.4% (inactive).

`COc1ccc(C2=Nn3c(nnc3-c3cc(Cl)cc(Cl)c3Cl)SC2)cc1`: the growth was 39.3% (inactive).

As to `O=S(=O)(NCCCNc1cc(-c2c(-c3cccc(O)c3)nc3sccn23)ccn1)c1cccc2ccccc12`, the growth was 21.1% (inactive).

Turning to `c1cc(-c2nnc(SSc3ncnc4nc[nH]c34)o2)ccn1`, the growth was 55.8% (inactive).

Source of the values: PubChem BioAssay (NCI).
